The source of these data is PubChem BioAssay.

Calls of active or inactive are those of the source.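 The calls were made as follows, unless noted: active = inhibition of the reporter signal at or above 50%; inactive = inhibition below 50%.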

As usually defined, the inhibition is the relative decrease from the control value, in per cent.

A short description of test [1]: inhibitors of TNFa-induced NFkB p65 translocation, primary screen, imaging, HUVEC, MLSMR starter and 10KST1 sets (AID 438;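 active = inhibition above 20% together with a positive visual image hit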;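 also: compound added about 3h40 before a 20 min TNFalpha stimulation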;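 as to inhibition: signal is the nuclear over cytoplasmic p65 intensity ratio per well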). The conditions noted are these: HUVEC TNFa-induced p65 nuclear translocation; cell count: measured here: nuclei count (cytotoxicity indicator), at 2.08 µM; inhibition: at 2 µM, stronger effect = higher value, 0% TNFa-plus-vehicle, 100% no-TNFa wells.
Test [2] can be described thus: reduction of polyQ htt aggregates in cells – imaging, exon1htt(103Q)mCFP cells, high-content imaging, primary screen (AID 483;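 active = visual image review flags a hit and inhibition of aggregation exceeds 20%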;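 also: compound exposure lasted 3 days before fixation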;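 as to nuclei count: percent of the per-plate median nuclei count of sample wells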). The conditions noted are these: exon1htt(103Q)mCFP cell line, aggregate imaging, at 2 µM; inhibition of aggregation: stronger effect = higher value; nuclei count: measured here: cell count, toxicity.
Test [3] is described as follows: endothelial E-selectin expression blockers – imaging, HUVEC, immunofluorescence, MLSMR starter and 10KST1 sets, primary screen (AID 487;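 active = visually confirmed hit in the image check and inhibition above 20%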;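 as to inhibition: signal is fraction of cell area covered by stained E-selectin grains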;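 as to nuclei count: 100% = median nuclei count of all wells on the same plate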). The conditions noted are these: HUVEC TNFalpha-induced E-selectin immunofluorescence imaging, at 2 µM; inhibition: stronger effect = higher value; nuclei count: measured here: cell number, toxicity.
Test [4] deals with Voltage-gated potassium channel subunit beta-2 (Rattus norvegicus) (UniProt P62483). Description: inhibitors of rat Kvbeta2 reductase activity – biochemical, NADPH fluorescence, primary screen (AID 622;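 active = fluorescence slope higher than the sample average by over 3 SD, cut at about -0.22 in these data, passing the limit was not always enough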;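 also: slope of raw intensity against log time taken from 70 to 1610 s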). Particulars: recombinant KvBeta, 4-cyanobenzaldehyde reduction, at 10 µM, stronger effect = higher value.
Sequence of Voltage-gated potassium channel subunit beta-2 (Rattus norvegicus) (P62483 whole entry, looked up): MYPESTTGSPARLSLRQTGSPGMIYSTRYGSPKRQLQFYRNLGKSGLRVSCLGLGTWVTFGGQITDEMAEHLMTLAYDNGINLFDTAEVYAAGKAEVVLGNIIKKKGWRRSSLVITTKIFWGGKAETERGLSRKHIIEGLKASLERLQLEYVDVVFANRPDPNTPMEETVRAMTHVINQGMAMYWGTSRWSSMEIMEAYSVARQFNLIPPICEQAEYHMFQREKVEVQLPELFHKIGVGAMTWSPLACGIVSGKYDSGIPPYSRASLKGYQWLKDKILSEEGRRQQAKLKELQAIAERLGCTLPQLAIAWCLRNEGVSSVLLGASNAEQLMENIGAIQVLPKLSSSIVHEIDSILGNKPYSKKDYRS
For test [5] the target is unchanged. Description: enhancers of rat Kvbeta2 NADPH turnover – biochemical, NADPH fluorescence, primary screen (AID 623;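 active = NADPH fluorescence slope more negative than the mean of all samples by about 3 SD, 99.7% confidence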;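 also: fluorescence intensity change per second fitted from 20 to 320 s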). Particulars: Recombinant KvBeta, NADPH fluorescence decrease slope, 10 min; at 10 µM; stronger effect = lower value.
Test [6] addresses Alpha-2C adrenergic receptor (Homo sapiens) (UniProt P18825). The test is described as follows: compounds altering alpha2C-coupled GIRK flux – cell-based, HEK293 alpha2C/GIRK1/2, thallium flux, primary screen (AID 624;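 active = fluorescence slope after compound addition differing from the mean of all screened samples at 99.7% confidence, in either direction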;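 also: slope of fluorescence ratio to pre-addition baseline per second over 15 to 24 s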). Particulars: thallium flux BTC fluorescence, at 10 µM, actives lie on both sides.
Test [7] can be described thus: blockers of RIG-like receptor reporter activation – cell-based, Sendai virus stimulus, luciferase, 10K MLSCN set, TLR/RLR signaling modifier project, primary screen (AID 602276;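 active = inhibition at or above 50% at 10 µM; inactive = inhibition below 50%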;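 also: firefly luciferase from ISG56 promoter only with Renilla not read in this screen; 0% = Sendai virus plus DMSO and 100% = medium plus DMSO without virus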). Particulars: HEK293 RL24 IRF3 luciferase reporter, at 10 µM, stronger effect = higher value.
Test [8] in a line: TLR3 IRF3 reporter activation blockers – cell-based, poly I:C stimulus, luciferase, 10K MLSCN set, primary screen (AID 602277). Particulars: HEK293-TLR3 RL24 IRF3 luciferase reporter, at 10 µM, stronger effect = higher value. Background: Reporter assays use an easily measured gene product as a stand-in for the process of interest.

Sequence of Alpha-2C adrenergic receptor (Homo sapiens) (P18825 whole entry, looked up): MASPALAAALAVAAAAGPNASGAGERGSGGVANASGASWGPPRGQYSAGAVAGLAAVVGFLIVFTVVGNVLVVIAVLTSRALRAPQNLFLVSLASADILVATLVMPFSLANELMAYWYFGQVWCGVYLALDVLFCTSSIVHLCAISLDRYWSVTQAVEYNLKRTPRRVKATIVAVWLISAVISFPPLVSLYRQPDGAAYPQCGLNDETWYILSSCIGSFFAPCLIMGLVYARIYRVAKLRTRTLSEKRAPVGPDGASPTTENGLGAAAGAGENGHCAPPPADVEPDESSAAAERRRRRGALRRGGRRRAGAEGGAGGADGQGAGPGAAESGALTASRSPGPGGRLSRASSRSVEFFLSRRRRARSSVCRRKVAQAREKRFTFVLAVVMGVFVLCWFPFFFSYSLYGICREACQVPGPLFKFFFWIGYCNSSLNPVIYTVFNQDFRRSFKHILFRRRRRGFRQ

With `COC(=O)c1c(NC(=O)CSc2nnc(-c3cccnc3)n2Cc2ccco2)sc(C)c1C`, the cell count in test [1] is 505. The inhibition in test [1] is -5.5% (inactive); in test [3], 29.5% (inactive); in test [7], 4.42% (inactive); in test [8] it was 16.1% (inactive). Also, the inhibition of aggregation in test [2] is 24% (inactive). In addition, the nuclei count came to 101% in test [2] and 104% in test [3]. In addition, the fluorescence slope in test [4] is -0.579 (inactive). Also, in test [5], the NADPH fluorescence slope is -2.7e-05 (inactive). In addition, the slope in test [6] was 0.00567 (inactive).

As to `COC(=O)CCCCCc1ccc(C(C)=O)s1`, the cell count in test [1] was 350. The inhibition in test [1] was -6.3% (inactive); in test [3] it was -65.9% (inactive); in test [7], 16.6% (inactive); in test [8] it was 15.4% (inactive). In addition, the inhibition of aggregation in test [2] was 10.5% (inactive). For the same compound, the nuclei count in test [2] stood at 101%; in test [3], 120%. The fluorescence slope in test [4] was -0.496 (inactive). In addition, the NADPH fluorescence slope in test [5] was -3.1e-05 (inactive). Further, in test [6], the slope was 0.00508 (inactive).

Turning to `CN(C)CCN1C(=O)c2oc3ccc(Cl)cc3c(=O)c2C1c1cccc(Br)c1` (centres undefined), in test [1], the cell count was 229. The inhibition in test [1] is -8.1% (inactive); in test [3], -36.3% (inactive); in test [7], 17.2% (inactive); in test [8], 49.7% (inactive). The inhibition of aggregation in test [2] was 13.3% (inactive). Also, the figures for the nuclei count in test [2] and in test [3] were 83.3% and 89.9%, respectively. The fluorescence slope in test [4] was -0.412 (inactive). Further, in test [5], the NADPH fluorescence slope is -1.4e-05 (inactive). In test [6], the slope was 0.00335 (inactive).

With `COc1cc(NC(=O)CSCc2cnn(-c3ccccc3)c2-n2cccc2)cc(OC)c1`, in test [1], the cell count amounted to 662. In addition, the inhibition in test [1] was 6.1% (inactive); in test [3], -32% (inactive); in test [7] it was 15.7% (inactive); in test [8], 11.2% (inactive). For the same compound, the inhibition of aggregation in test [2] was 9.3% (inactive). Further, the nuclei count is 97.9% in test [2] and 98.1% in test [3]. Also, the fluorescence slope in test [4] was -0.315 (inactive). For the same compound, the NADPH fluorescence slope in test [5] is -7.1e-05 (inactive). Also, the slope in test [6] was 0.00868 (inactive).

Turning to `CCOC(=O)c1sc(NC(=O)CSc2nnc(-c3ccc(OC)cc3)n2CCOC)nc1C`, in test [1], the cell count was determined as 633. Also, the inhibition was 12.1% (inactive) in test [1], -89.1% (inactive) in test [3], 13.8% (inactive) in test [7] and 24.5% (inactive) in test [8]. Further, the inhibition of aggregation in test [2] is 12.9% (inactive). Moreover, the nuclei count in test [2] was 88.1%; in test [3] it was 140%. Besides, the fluorescence slope in test [4] is -0.481 (inactive). Moreover, the NADPH fluorescence slope in test [5] is 1.3e-05 (inactive). Moreover, the slope in test [6] was 0.00672 (inactive).

As to `C=COC(=O)CSc1snc(SCC(=O)OC)c1C#N`, the cell count in test [1] stood at 300. For the same compound, the inhibition in test [1] is -6.3% (inactive); in test [3] it was -31.9% (inactive); in test [7] it was 15.5% (inactive); in test [8] it was 18.4% (inactive). Further, the inhibition of aggregation in test [2] was 11.1% (inactive). Also, the nuclei count is 102% in test [2] and 88.9% in test [3]. Further, the fluorescence slope in test [4] is -0.581 (inactive). Further, the NADPH fluorescence slope in test [5] was -4.2e-06 (inactive). For the same compound, the slope in test [6] is 0.00524 (inactive).

`Cn1c(=O)c2c(nc(CN3CCN(Cc4ccccc4)CC3)n2Cc2cccc(Cl)c2)n(C)c1=O`: the cell count in test [1] amounted to 488. Also, the inhibition in test [1] was -13.1% (inactive); in test [3] it was 10.1% (inactive); in test [7], 15.9% (inactive); in test [8], 48.7% (inactive). For the same compound, the inhibition of aggregation in test [2] is 6.5% (inactive). In addition, the results for the nuclei count in test [2] and in test [3] were 100% and 98%, respectively. Also, the fluorescence slope in test [4] is -0.562 (inactive). The NADPH fluorescence slope in test [5] is -5.1e-05 (inactive). Moreover, the slope in test [6] was 0.00606 (inactive).

Take `CCOC(=O)c1c(C)c(C(=O)NCCN2CCOCC2)c(C)n1C`: in test [1], the cell count came out at 607. Also, the inhibition in test [1] was -11.6% (inactive); in test [3], 1.3% (inactive); in test [7], 13.6% (inactive); in test [8] it was 22.1% (inactive). Also, the inhibition of aggregation in test [2] was 13% (inactive). The results for the nuclei count in test [2] and in test [3] were 88.4% and 103%, respectively. Further, in test [4], the fluorescence slope is -0.496 (inactive). For the same compound, the NADPH fluorescence slope in test [5] is -8.5e-05 (inactive). The slope in test [6] is 0.00563 (inactive).

On to `COc1ccc(C(O)C(CN2CCOCC2)c2ccccc2)cc1F` (centres undefined), for which the cell count in test [1] was determined as 337. The inhibition in test [1] was -1.6% (inactive); in test [3], -20.8% (inactive); in test [7], 13.7% (inactive); in test [8], 17.9% (inactive). In addition, the inhibition of aggregation in test [2] was -2.1% (inactive). The nuclei count in test [2] turned out to be 102%; in test [3], 104%. In test [4], the fluorescence slope was -0.493 (inactive). In test [5], the NADPH fluorescence slope is 1.8e-06 (inactive). The slope in test [6] was 0.0062 (inactive).

In the case of `CC(=O)N1CCN=C1SCc1ccc(Br)cc1`, the cell count in test [1] came out at 442. Moreover, the inhibition was 14.5% (inactive) in test [1], 39.5% (inactive) in test [3], -0.301% (inactive) in test [7] and 22.3% (inactive) in test [8]. The inhibition of aggregation in test [2] was 15.2% (inactive). For the same compound, the figures for the nuclei count in test [2] and in test [3] were 95.1% and 98.6%, respectively. In addition, the fluorescence slope in test [4] was -0.632 (inactive). Moreover, the NADPH fluorescence slope in test [5] is -9.6e-06 (inactive). Besides, in test [6], the slope was 0.00733 (inactive).

Regarding `CCOC(=O)C1=C(c2ccccc2)NC(=O)NC1c1ccc(N(C)C)cc1` (centres undefined), in test [1], the cell count was 363. Also, the inhibition in test [1] was -0.5% (inactive); in test [3] it was -131% (inactive); in test [7], 12.6% (inactive); in test [8], 29.3% (inactive). For the same compound, the inhibition of aggregation in test [2] is 14.6% (inactive). Moreover, the values for the nuclei count in test [2] and in test [3] were 86.7% and 118%, respectively. Also, in test [4], the fluorescence slope was -0.439 (inactive). In addition, the NADPH fluorescence slope in test [5] was -4.5e-05 (inactive). In addition, the slope in test [6] was 0.00395 (inactive).

With `CSc1nc(C)c(C(=O)Nc2ccccc2)c(C)c1C#N`, in test [1], the cell count amounted to 761. Besides, the inhibition in test [1] was -11.2% (inactive); in test [3] it was -40.9% (inactive); in test [7], 16.8% (inactive); in test [8], 18.5% (inactive). The inhibition of aggregation in test [2] is -5.9% (inactive). Also, the nuclei count was found to be 103% in test [2] and 118% in test [3]. The fluorescence slope in test [4] was -0.483 (inactive). In addition, in test [5], the NADPH fluorescence slope was -2.5e-05 (inactive). Besides, the slope in test [6] was 0.00491 (inactive).

In the case of `O=C(Nc1cccc2ccccc12)N1CCN(c2ccccc2)CC1`, in test [1], the cell count stood at 767. For the same compound, the inhibition in test [1] is -6.4% (inactive); in test [3] it was -12.2% (inactive); in test [7], 8.28% (inactive); in test [8], 15.2% (inactive). For the same compound, the inhibition of aggregation in test [2] was 26.6% (inactive). Further, the nuclei count in test [2] stood at 94.9%; in test [3] it was 100%. Further, the fluorescence slope in test [4] was -0.525 (inactive). Further, the NADPH fluorescence slope in test [5] was -2.7e-05 (inactive). Besides, the slope in test [6] is 0.00612 (inactive).

With `Clc1ccc(C2Nc3ccccc3-n3cccc32)cc1` (centres undefined), in test [1], the cell count is 637. Also, the inhibition in test [1] was -1.6% (inactive); in test [3], -44.3% (inactive); in test [7], 5.43% (inactive); in test [8], 18.8% (inactive). Further, the inhibition of aggregation in test [2] was 8.6% (inactive). For the same compound, the nuclei count stood at 109% in test [2] and 104% in test [3]. In addition, in test [4], the fluorescence slope is -0.301 (inactive). In addition, the NADPH fluorescence slope in test [5] is 2.7e-06 (inactive). In test [6], the slope was 0.00628 (inactive).
